Test [1] can be described thus: yeast TOR pathway RPL19A-GFP modulators, primary screen, cell-based, S. cerevisiae, multiplex flow cytometry (AID 1862; in the data active = percent of DMSO control GFP below about 86%;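 also: lower values mimic rapamycin by blocking the RPL19A rise seen in DMSO cells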). The note with it: S. cerevisiae RPL19A-GFP strain, flow cytometry fluorescence, 3 h; at 10 µM; stronger effect = lower value. A general note: A flow cytometer gives signals particle by particle.
Test [2] in a line: modulators of MEP2-GFP levels in yeast, primary screen, S. cerevisiae, multiplex flow cytometry (AID 1867;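 active = GFP response, as percent of the DMSO control, above the screen-wide mean plus 3 SD, about 139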;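 also: median GFP channel fluorescence of barcode-gated MEP2-GFP cells measured by flow cytometry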). The following applies: S. cerevisiae MEP2-GFP strain, 3 h, at 10 µM, stronger effect = higher value, 100% means same as DMSO wells.
A short description of test [3]: modulators of CIT2-GFP expression in yeast, primary screen, S. cerevisiae, GFP fusion, multiplex flow cytometry (AID 1870;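 active = percent response above a set limit, the screen-wide mean plus 3 SD, cut at about 130% in these data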;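 also: barcoded CIT2-GFP strain pooled with four other GFP strains with rapamycin as positive control; median GFP fluorescence per well over plate mean of DMSO wells so 100% = DMSO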). The note with it: 3 h, at 10 µM, stronger effect = higher value.
The nature of test [4]: modulators of LAP4-GFP expression in yeast, primary screen, S. cerevisiae, multiplex flow cytometry (AID 1873;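 active = GFP signal, as percent of the solvent control, above the screen mean plus 3 SD, about 149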). The note with it: 3 h, at 10 µM, stronger effect = higher value.
Test [5] can be described thus: modulators of AGP1-GFP expression in yeast TOR pathway, primary screen, cell-based, multiplex flow cytometry, S. cerevisiae (AID 1887;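 active = GFP signal above the screen-wide mean plus 3 SD, that is over about 124.5% of the solvent control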;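 also: AGP1-GFP fusion strain of S. cerevisiae within a five-strain barcoded multiplex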). The note with it: 3 h, at 10 µM, stronger effect = higher value.
Test [6] is described as follows: inhibitors of CD8+ T cell-vesicle binding, pilot screen, LFA-1/ICAM-1 modulator project, MLPCN validation set, flow cytometry (AID 2523;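 active = response below a set limit, under 55% cells CD8-positive and vesicle-bound, and CD8 cells' 90th-percentile brightness under 279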;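 as to vesicle binding response: mean PE anti-B7-1 fluorescence of CD8+ cells relative to row control; 100% = QL9-loaded vesicles with DMSO vehicle in the same plate row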). The following applies: 2C mouse CD8+ T cells, at 7 µM, stronger effect = lower value; double positive events: measured here: CD8+/vesicle+ event percentage.
Test [7] addresses Integrin beta-1 (Homo sapiens) + Integrin alpha-4 (Homo sapiens) (UniProt P13612+P05556). Briefly: inhibition of HUTS-21 binding to VLA-4, pilot screen, VLA-4 allosteric modulator project, U937 cells, HUTS-21 mAb, flow cytometry, validation set (AID 2674;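 active = inhibition above 50%, about 3 SD of the validation set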;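 also: antibody binding induced by the VLA-4 ligand LDV present at three times its Kd; 0% = LDV ligand with antibody and no compound and 100% = antibody without LDV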). The note with it: HUTS-21 LIBS mAb binding, at 6.7 µM, stronger effect = higher value, binding induced by LDV ligand.
Test [8] can be described thus: superoxide lowering in aged yeast cells, pilot screen, validation compound set (AID 2706;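 active = superoxide response below 65% of plate, a cut near 3 SD across the whole screen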;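 also: yeast exposed to compound for one week at 30 degrees C before staining; 100% = mean of all compound wells on the same plate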). The following applies: S. cerevisiae aging, superoxide DHE fluorescence; at 10 µM; stronger effect = lower value.
Test [9] addresses Beta-adrenergic receptor kinase 1 (Homo sapiens) (UniProt P25098). Briefly: GRK2 binders displacing RNA aptamer, biochemical, validation, human GRK2, bead flow cytometry (AID 488806;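 active = aptamer binding inhibition above 30%, about 3 SD of noise from non-fluorescent compounds; inactive = inhibition at or below 30%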). The note with it: bead-bound GRK2, FAM-aptamer displacement, at 10 µM, stronger effect = higher value.
The target of test [10] is Beta-2 adrenergic receptor (Homo sapiens) (UniProt P07550). Briefly: beta2AR agonists driving receptor internalization, pilot screen, cell-based, FAP fluorogen, flow cytometry, validation set (AID 504459;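 active = percent response above 42, roughly 3 SD of non-fluorescent test compounds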;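 also: agonist-driven loss of surface beta2AR via internalization measured by FAP dye flow cytometry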). The following applies: Am2.2-beta2AR cells, FAP surface receptor flow cytometry; at 10 µM; stronger effect = higher value.
Sequence of Beta-2 adrenergic receptor (Homo sapiens) (P07550 whole entry, looked up): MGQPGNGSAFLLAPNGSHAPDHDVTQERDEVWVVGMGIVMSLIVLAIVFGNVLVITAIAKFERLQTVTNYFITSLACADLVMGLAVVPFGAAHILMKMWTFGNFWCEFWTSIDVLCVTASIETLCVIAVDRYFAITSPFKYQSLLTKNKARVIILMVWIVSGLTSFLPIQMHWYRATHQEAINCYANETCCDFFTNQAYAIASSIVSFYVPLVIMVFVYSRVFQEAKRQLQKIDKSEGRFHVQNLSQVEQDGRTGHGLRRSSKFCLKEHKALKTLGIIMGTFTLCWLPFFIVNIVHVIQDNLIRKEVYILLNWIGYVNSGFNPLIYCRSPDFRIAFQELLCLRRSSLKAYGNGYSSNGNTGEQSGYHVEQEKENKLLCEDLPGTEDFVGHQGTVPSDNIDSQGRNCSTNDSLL
Test [11] addresses AP-2 complex subunit beta (Homo sapiens) (UniProt P63010). Briefly: inhibitors of arrestin peptide binding to AP2, pilot screen, biochemical, validation set, GST-AP2 beads, flow cytometry (AID 504541;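 active = inhibition above 54%, about 3 SD of non-fluorescent compounds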;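 also: AP2 carries R879A mutation and is captured from E. coli lysate; bead-bound FITC arrestin peptide fluorescence measuring arrestin peptide binding to AP2; 0% = DMSO wells and 100% = excess unlabeled arrestin peptide control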). The note with it: FITC arrestin peptide, at 10 µM, stronger effect = higher value, AP2 beta2 appendage fragment, R879A mutant.
A short description of test [12]: yeast V-ATPase proton transport modulators, S. cerevisiae, pHLuorin, HTS validation (AID 504600; in the data active = response above about 15%;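 also: plate controls were DMSO for no effect and reference compound for full effect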). The following applies: S. cerevisiae pHLuorin cytosolic pH, at 10 µM, stronger effect = higher value.
For test [13], the system named is anti-desmoglein-3 scFv antibody binding to human DSG3. Briefly: inhibitors of anti-DSG3 scFv binding to DSG3, pilot screen, biochemical, validation compound set, bead-based, flow cytometry (AID 588368).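 Also: signal is the median channel fluorescence of bead-bound GFP antibody.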 The following applies: Protein G beads, DSG3-Fc, scFv-GFP binding, at 10 µM, stronger effect = lower value.
Test [14] is described as follows: inhibitors of fungal efflux pumps CDR1, CDR2, MDR1, pilot screen, validation compound set, multiplex, phenotypic (AID 588506;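 active = efflux inhibition above 0.42, the validation set average plus 4 SD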;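 also: Nile Red retained in cells so higher fluorescence means more efflux inhibition; 0 = negative control wells and 1 = enniatin B 25 µM full block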). The following applies: S. cerevisiae pump-expressing triplex, Nile Red efflux flow cytometry; at 10 µM; stronger effect = higher value; the pumps come from Candida albicans.
Test [15] has as its target ATP-binding cassette sub-family B member 6 (Homo sapiens) (UniProt Q9NP58). Briefly: ABCB6 transporter inhibitors, pilot screen, K562-ABCB6 cells, flow cytometry, validation set (AID 588550;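 active = inhibition above the screen-wide mean plus 3 SD, about 51%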;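 also: 0% = DMSO wells and 100% = benzethonium chloride 70 µM positive control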). The note with it: K562-ABCB6 porphyrin accumulation, 1 h, at 10 µM, stronger effect = higher value.
The nature of test [16]: promoters of myeloid differentiation in arrested cells, primary screen, cell-based, GFP/MAC1 double positive, flow cytometry, validation set (AID 588685;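 active = differentiation response of at least 50%, scaled between solvent and reference control, from cells with both markers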;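 also: compound exposure lasts four days before antibody staining and flow analysis; 0% = DMSO wells and 100% = 5 µM fulvestrant positive control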). The following applies: ER-HoxA9 marrow cells, stronger effect = higher value, normalized: vehicle 0, fulvestrant 100.

Consider five compounds from PubChem BioAssay.

Results filed as inconclusive are left out. The source made the active and inactive calls.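 The calls were made as follows, unless noted: active = binding below the plate cutoff, the plate median minus 3 SD, with a reading above zero; inconclusive = below the plate cutoff but reading exactly zero; inactive = the rest.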

Sequence of Integrin beta-1 (Homo sapiens) + Integrin alpha-4 (Homo sapiens) (P05556 whole entry, looked up): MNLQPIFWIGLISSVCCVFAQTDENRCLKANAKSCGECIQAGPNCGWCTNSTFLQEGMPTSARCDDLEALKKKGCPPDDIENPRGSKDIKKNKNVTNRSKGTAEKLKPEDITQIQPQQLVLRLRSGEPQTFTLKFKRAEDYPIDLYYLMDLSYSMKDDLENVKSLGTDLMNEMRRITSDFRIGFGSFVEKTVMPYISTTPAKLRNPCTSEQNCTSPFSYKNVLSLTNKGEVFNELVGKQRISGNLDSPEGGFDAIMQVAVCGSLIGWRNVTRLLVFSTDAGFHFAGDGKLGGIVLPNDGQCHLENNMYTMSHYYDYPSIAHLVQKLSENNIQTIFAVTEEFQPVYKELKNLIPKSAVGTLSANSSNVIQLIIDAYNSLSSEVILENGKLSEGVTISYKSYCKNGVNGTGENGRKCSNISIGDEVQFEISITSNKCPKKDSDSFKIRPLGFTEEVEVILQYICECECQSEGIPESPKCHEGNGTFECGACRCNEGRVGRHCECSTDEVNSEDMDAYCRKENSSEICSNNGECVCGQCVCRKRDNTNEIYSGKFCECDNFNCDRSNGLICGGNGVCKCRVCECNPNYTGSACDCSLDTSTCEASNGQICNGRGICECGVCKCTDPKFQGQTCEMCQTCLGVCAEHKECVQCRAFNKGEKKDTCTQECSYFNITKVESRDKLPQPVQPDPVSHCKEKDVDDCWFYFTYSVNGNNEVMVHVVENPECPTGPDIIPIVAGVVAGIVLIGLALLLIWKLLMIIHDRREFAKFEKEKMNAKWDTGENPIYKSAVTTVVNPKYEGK
Sequence of Integrin beta-1 (Homo sapiens) + Integrin alpha-4 (Homo sapiens) (P13612 whole entry, looked up): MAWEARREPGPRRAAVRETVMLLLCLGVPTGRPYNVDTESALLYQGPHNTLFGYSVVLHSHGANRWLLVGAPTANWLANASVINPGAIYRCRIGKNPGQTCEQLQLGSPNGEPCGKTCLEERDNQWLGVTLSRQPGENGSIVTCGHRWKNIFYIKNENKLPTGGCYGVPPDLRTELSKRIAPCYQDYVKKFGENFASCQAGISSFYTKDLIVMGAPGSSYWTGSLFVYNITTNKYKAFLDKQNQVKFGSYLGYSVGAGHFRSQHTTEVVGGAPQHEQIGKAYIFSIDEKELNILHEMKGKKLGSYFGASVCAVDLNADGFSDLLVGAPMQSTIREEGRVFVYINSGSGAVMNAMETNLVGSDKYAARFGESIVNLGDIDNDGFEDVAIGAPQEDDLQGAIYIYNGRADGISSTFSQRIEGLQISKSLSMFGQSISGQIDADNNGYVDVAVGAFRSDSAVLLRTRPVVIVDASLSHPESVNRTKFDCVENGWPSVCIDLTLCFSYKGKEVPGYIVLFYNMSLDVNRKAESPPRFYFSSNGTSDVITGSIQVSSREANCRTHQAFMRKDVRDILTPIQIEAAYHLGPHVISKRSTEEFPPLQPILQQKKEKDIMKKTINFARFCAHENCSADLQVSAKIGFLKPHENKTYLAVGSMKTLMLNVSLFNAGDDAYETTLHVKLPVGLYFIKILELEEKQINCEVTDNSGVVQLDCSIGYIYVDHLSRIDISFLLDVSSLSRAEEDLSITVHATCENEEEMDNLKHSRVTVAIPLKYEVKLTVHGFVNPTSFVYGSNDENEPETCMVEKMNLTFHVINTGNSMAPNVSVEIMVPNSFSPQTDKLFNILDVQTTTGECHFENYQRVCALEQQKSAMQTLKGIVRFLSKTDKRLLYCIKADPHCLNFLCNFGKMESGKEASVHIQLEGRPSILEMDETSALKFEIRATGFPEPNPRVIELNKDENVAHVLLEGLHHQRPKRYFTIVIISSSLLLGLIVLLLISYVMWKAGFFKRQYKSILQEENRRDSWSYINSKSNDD
Sequence of ATP-binding cassette sub-family B member 6 (Homo sapiens) (Q9NP58 whole entry, looked up): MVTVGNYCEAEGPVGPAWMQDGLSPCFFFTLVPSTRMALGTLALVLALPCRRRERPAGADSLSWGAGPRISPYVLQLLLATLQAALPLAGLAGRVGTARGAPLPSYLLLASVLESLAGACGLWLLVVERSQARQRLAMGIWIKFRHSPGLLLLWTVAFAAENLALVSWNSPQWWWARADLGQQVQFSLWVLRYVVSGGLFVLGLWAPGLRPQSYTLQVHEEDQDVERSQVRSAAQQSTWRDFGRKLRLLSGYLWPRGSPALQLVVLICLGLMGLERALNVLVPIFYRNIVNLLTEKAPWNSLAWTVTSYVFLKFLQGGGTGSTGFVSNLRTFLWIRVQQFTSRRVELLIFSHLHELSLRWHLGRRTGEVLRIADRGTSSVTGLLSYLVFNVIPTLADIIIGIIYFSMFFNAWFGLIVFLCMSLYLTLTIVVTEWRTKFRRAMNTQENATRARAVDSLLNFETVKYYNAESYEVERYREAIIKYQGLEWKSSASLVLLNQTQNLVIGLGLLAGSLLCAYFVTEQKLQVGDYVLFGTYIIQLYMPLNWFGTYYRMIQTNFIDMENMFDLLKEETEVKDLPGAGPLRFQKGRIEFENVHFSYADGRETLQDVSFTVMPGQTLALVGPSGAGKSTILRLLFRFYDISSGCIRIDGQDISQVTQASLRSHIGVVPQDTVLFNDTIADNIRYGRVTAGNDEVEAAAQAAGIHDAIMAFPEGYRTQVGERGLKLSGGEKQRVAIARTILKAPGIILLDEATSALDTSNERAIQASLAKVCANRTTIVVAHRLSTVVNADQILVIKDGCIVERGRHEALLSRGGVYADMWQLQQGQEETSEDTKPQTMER
Sequence of AP-2 complex subunit beta (Homo sapiens) (P63010 whole entry, looked up, the tested form may be a part, one chain of several): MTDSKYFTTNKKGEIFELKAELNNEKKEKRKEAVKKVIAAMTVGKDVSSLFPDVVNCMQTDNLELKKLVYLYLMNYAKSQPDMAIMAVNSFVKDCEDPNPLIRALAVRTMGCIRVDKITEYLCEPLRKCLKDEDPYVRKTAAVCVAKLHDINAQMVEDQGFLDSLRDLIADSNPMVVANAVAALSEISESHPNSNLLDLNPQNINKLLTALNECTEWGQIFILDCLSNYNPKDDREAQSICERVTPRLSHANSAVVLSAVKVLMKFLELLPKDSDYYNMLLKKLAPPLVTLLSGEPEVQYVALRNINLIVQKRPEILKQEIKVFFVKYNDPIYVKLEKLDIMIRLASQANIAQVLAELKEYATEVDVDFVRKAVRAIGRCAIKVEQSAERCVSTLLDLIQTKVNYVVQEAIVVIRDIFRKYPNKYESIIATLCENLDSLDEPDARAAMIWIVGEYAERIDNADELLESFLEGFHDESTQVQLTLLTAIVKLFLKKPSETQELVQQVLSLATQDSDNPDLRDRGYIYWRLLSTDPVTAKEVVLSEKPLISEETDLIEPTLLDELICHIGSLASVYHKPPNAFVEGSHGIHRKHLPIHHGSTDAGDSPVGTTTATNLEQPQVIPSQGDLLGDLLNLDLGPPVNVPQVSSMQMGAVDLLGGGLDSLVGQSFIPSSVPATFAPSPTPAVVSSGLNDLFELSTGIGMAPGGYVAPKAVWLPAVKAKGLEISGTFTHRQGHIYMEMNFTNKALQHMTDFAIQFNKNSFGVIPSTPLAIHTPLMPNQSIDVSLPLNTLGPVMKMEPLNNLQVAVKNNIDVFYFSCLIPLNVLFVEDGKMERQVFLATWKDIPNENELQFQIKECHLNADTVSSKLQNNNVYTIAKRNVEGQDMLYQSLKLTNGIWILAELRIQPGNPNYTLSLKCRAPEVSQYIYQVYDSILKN
Sequence of Beta-adrenergic receptor kinase 1 (Homo sapiens) (P25098 whole entry, looked up): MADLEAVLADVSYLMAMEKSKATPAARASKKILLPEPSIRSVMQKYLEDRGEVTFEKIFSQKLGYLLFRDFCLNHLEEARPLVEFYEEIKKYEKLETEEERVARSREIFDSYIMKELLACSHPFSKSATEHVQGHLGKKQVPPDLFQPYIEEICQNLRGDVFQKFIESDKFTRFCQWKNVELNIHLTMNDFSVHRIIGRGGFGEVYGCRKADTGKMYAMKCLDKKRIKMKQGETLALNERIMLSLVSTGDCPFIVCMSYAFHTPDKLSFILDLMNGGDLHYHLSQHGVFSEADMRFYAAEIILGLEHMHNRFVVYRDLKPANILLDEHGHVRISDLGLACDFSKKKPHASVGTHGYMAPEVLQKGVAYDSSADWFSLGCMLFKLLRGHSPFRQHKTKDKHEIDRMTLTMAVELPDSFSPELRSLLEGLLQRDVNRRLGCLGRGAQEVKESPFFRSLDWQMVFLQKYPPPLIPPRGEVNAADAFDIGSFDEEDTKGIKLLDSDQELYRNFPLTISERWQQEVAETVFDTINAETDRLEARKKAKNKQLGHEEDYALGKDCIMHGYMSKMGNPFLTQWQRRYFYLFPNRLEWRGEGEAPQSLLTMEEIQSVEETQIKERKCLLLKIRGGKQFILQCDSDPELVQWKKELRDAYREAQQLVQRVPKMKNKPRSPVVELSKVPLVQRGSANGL

On to `CCOc1ccc(OCCSc2nc3ccccc3[nH]2)cc1`, for which the percent of DMSO control GFP in test [1] is 98.2% (inactive). Also, the GFP response vs DMSO is 98.5% (inactive) in test [2] and 108% (inactive) in [4]. In test [3], the percent response of DMSO control is 101% (inactive). The GFP response, % of DMSO in test [5] is 83.3% (inactive). The same compound gave a double positive events in [6] of 60.3%. Moreover, in test [6], the vesicle binding response is 186% (inactive). Also, the inhibition was 16% (inactive) in test [7], -5.21% (inactive) in [11] and 3% (inactive) in test [15]. Further, in test [8], the superoxide response (% of plate) is 107% (inactive). The aptamer binding inhibition in [9] was 4% (inactive). Further, the response is -17.3% (inactive) in test [10] and 1.04% (inactive) in [12]. In addition, the binding (% of control) in test [13] is 98.7% (inactive). Also, the efflux inhibition (fraction of control) in test [14] was 0.05 (inactive). Moreover, the differentiation response in test [16] was -7.2% (inactive).

For the compound `CCCCOn1c(C)c(C(C)=O)c2c3no[n+]([O-])c3ccc21`, the percent of DMSO control GFP in test [1] is 101% (inactive). The GFP response vs DMSO was 105% (inactive) in [2] and 120% (inactive) in test [4]. Further, in [3], the percent response of DMSO control is 97.7% (inactive). Also, the GFP response, % of DMSO in test [5] was 99.4% (inactive). Further, the double positive events in test [6] came to 59.8%. The vesicle binding response in test [6] was 246% (inactive). Besides, the inhibition in test [7] was -12.7% (inactive); in test [11], -10.5% (inactive); in test [15], 7% (inactive). The superoxide response (% of plate) in test [8] was 106% (inactive). Besides, in [9], the aptamer binding inhibition was 0% (inactive). In addition, the response in test [10] is 25.4% (inactive); in test [12], 5.1% (inactive). Further, the binding (% of control) in test [13] was 94.3% (inactive). Further, the efflux inhibition (fraction of control) in [14] is -0.1 (inactive). The differentiation response in test [16] is 74.4% (active).

As to `CC(=O)O[C@H]1C[C@@]2(C)[C@@H](C[C@@H](O)[C@H]3[C@@]4(C)CC[C@@H](O)[C@@H](C)C4CC[C@@]32C)/C1=C(\CCC=C(C)C)C(=O)O` (stereo not given in full), the percent of DMSO control GFP in test [1] is 102% (inactive). The GFP response vs DMSO in test [2] is 107% (inactive); in test [4] it was 106% (inactive). For the same compound, the percent response of DMSO control in test [3] was 104% (inactive). The GFP response, % of DMSO in test [5] was 115% (inactive). The double positive events in test [6] was determined as 63.4%. Besides, the vesicle binding response in test [6] was 177% (inactive). Moreover, the inhibition in test [7] is 11.7% (inactive); in test [11] it was -14.5% (inactive); in test [15], 3% (inactive). Besides, the superoxide response (% of plate) in [8] is 116% (inactive). Further, the aptamer binding inhibition in [9] was -1% (inactive). For the same compound, the values for the response in test [10] and in test [12] were -16.8% (inactive) and -3.26% (inactive), respectively. Further, in test [13], the binding (% of control) is 100% (inactive). In addition, the efflux inhibition (fraction of control) in test [14] was 0.17 (inactive). The differentiation response in [16] is -9.91% (inactive).

`OC(CCCN1CCC(O)(c2ccc(Cl)cc2)CC1)c1ccc(F)cc1` (stereo not given): the percent of DMSO control GFP in test [1] was 99.6% (inactive). Further, the GFP response vs DMSO in test [2] was 103% (inactive); in test [4], 101% (inactive). Further, the percent response of DMSO control in [3] was 108% (inactive). Also, in [5], the GFP response, % of DMSO is 106% (inactive). In [6], this compound came in with a double positive events of 49.2%. Besides, in [6], the vesicle binding response was 168% (inactive). Besides, the inhibition in test [7] is -14.5% (inactive); in test [11] it was -4.86% (inactive); in [15] it was -1% (inactive). The superoxide response (% of plate) in [8] is 96% (inactive). In addition, the aptamer binding inhibition in test [9] is -3% (inactive). Moreover, the response in [10] was 5.29% (inactive); in test [12], -0.08% (inactive). In [13], the binding (% of control) was 104% (inactive). Further, in test [14], the efflux inhibition (fraction of control) is -0.005 (inactive). In addition, in test [16], the differentiation response was 10.1% (inactive).

As to `COc1ccccc1C(=O)Nc1cc2cc(Br)ccc2oc1=O`, in test [1], the percent of DMSO control GFP is 101% (inactive). For the same compound, the GFP response vs DMSO in test [2] was 106% (inactive); in [4], 99.4% (inactive). Moreover, the percent response of DMSO control in test [3] is 96% (inactive). Moreover, the GFP response, % of DMSO in test [5] is 101% (inactive). The same compound returned a double positive events in test [6] of 58.5%. Further, the vesicle binding response in [6] was 30.4% (inactive). Further, the values for the inhibition in [7], in test [11] and in test [15] were -4.61% (inactive), -7.21% (inactive) and 12% (inactive), respectively. Besides, in test [8], the superoxide response (% of plate) was 97.2% (inactive). In addition, the aptamer binding inhibition in test [9] is 3% (inactive). Further, the response was 4.22% (inactive) in test [10] and -0.54% (inactive) in test [12]. Besides, in test [13], the binding (% of control) was 101% (inactive). In addition, the efflux inhibition (fraction of control) in [14] was -0.47 (inactive). Moreover, in test [16], the differentiation response is -5.68% (inactive).

What is called inhibition is the change of the read-out against control, counted positive when it falls.
